# Data taken from PubChem BioAssay (Tox21).
# Values without a mark were called inactive. Results filed as inconclusive are left out. Where a call stands in place of a potency, no number is given. Some compounds were tested as several samples or in several runs, with calls that do not always agree. The source made the active and inactive calls. Unless noted, calls follow the shape of the dose curve; as a rule, active = well fitted curve in the direction sought with a large enough effect in the repeat runs; inconclusive = weak or mixed curves; inactive = no such curve, though single readings can be large; an effect the other way counts as inactive or inconclusive. Positions of bridges follow the written chain, without caps; N, C: chain ends. Non-standard residues stand in square brackets, D forms with d. Residues, ends and D or L forms follow the SMILES beside them. hArg = N=C(N)NCCCC[C@H](N)C(=O)O; Mpa = O=C(O)CCS
# Legend:
# [1] = qHTS assay to identify small molecule antagonists of the glucocorticoid receptor (GR) signaling pathway - cell viability counter screen (AID 720693); also: nearly all actives have a fitted effect of over 55% in size
# [2] = qHTS assay for identifying genotoxic compounds that show differential cytotoxicity against isogenic chicken DT40 cell lines with known DNA damage response pathways - wild type cell line (AID 743012); also: nearly all actives have a fitted effect of over 60% in size
# Method in brief: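 Parental DNA repair-proficient DT40 cells, 300 per well, were pre-incubated ~0.5 h at 37 C/5% CO2, pin-dosed with compounds in DMSO, then incubated 40 h. Viability was read as CellTiter-Glo luminescence after 30 min at room temperature.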
# [3] = qHTS assay for identifying genotoxic compounds that show differential cytotoxicity against isogenic chicken DT40 cell lines with known DNA damage response pathways - Rev3 mutant cell line (AID 743014); also: nearly all actives have a fitted effect of over 55% in size
# [4] = qHTS assay for identifying genotoxic compounds that show differential cytotoxicity against isogenic chicken DT40 cell lines with known DNA damage response pathways - Rad54/Ku70 mutant cell line (AID 743015); also: nearly all actives have a fitted effect of over 60% in size
# [5] = qHTS assay to identify small molecule antagonists of the androgen receptor (AR) signaling pathway - cell viability counter screen (AID 743033; also: nearly all actives have a fitted effect of over 45% in size)
# [6] = qHTS assay to identify small molecule antagonists of the androgen receptor (AR) signaling pathway using the MDA cell line - cell viability counter screen (AID 743041; also: nearly all actives have a fitted effect of over 45% in size; also: potency is read from the fitted curve at half-maximal effect)
# Method in brief: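 R1881-driven MDA-kb2 AR-luc cells, 3,000/well, were dosed with library compounds for 16 h; cell health came from CellTiter-Fluor fluorescence in the reporter wells.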
# [7] = molecular target: Androgen receptor (Homo sapiens) (UniProt P10275); test: qHTS assay to identify small molecule antagonists of the androgen receptor (AR) signaling pathway (AID 743035; active = well fitted inhibition curve with a large enough effect in the signal ratio in the repeat runs, not every such curve was filed as active; the % refers to the signal ratio)
# Method in brief: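 HEK293 cells stably carrying a UAS-driven beta-lactamase reporter (AR-UAS-bla GripTite) were plated for 4 h at 37C, then given compound and the agonist R1881 and incubated 16 h. Reporter activity was read by LiveBLAzer B/G FRET fluorescence after 2 h at room temperature.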
# [8] = molecular target: Androgen receptor (Homo sapiens) (UniProt P10275); test: qHTS assay to identify small molecule agonists of the androgen receptor (AR) signaling pathway using the MDA cell line (AID 743040; also: nearly all actives have a fitted effect of over 20% in size)
# Method in brief: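 After a 5 h incubation at 37C and 0% CO2, MDA-kb2 reporter cells were dosed with compounds in DMSO and kept 16 h under the same conditions. Luciferase activity was then read as luminescence with ONE-Glo.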
# [9] = molecular target: Androgen receptor (Homo sapiens) (UniProt P10275); test: qHTS assay to identify small molecule antagonists of the androgen receptor (AR) signaling pathway using the MDA cell line (AID 743042; also: nearly all actives have a fitted effect of over 55% in size)
# Method in brief: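 Antagonist mode: compounds plus R1881 agonist added to MDA-kb2 AR-luc cells, incubated 16 h at 37C. Luciferase reporter luminescence quantified, with multiplexed CellTiter-Fluor readout for cell viability.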
# [10] = molecular target: Androgen receptor (Homo sapiens) (UniProt P10275); test: qHTS assay to identify small molecule agonists of the androgen receptor (AR) signaling pathway (AID 743036; active = well fitted activation curve with a large enough effect in the signal ratio in the repeat runs, with a control signal flat, not every such curve was filed as active; the % refers to the signal ratio)
# Method in brief: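 AR-UAS-bla HEK293 cells, plated 4 h before dosing, were treated with compound for 16 h at 37C. beta-Lactamase reporter read after 2 h with LiveBLAzer B/G FRET substrate at room temperature.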
# Sequence of Androgen receptor (Homo sapiens) (P10275 whole entry, looked up): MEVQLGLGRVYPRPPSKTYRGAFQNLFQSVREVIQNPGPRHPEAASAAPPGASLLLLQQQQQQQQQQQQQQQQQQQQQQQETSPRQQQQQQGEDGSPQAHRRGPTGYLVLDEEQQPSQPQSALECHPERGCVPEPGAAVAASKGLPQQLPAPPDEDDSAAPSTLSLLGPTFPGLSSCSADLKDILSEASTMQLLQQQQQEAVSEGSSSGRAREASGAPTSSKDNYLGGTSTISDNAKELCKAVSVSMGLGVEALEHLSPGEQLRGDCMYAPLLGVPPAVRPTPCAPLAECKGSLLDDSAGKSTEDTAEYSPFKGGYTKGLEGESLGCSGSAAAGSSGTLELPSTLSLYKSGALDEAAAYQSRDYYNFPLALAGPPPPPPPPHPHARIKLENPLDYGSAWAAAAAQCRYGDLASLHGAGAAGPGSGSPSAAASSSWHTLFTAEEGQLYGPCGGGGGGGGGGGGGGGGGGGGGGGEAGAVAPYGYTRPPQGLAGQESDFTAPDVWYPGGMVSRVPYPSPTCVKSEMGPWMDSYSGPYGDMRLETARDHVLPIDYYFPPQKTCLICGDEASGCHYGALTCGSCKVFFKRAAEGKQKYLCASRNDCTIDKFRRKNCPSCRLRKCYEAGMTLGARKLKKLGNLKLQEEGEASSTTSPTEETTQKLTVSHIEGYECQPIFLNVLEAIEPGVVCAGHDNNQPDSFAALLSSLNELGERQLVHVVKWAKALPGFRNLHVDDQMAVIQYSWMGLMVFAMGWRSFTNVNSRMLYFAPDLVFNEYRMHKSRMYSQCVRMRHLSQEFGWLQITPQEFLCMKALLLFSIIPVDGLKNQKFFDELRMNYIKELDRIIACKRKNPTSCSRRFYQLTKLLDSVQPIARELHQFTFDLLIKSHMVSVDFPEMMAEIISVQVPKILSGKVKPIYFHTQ
structure (smiles),measurement,setting,value
O=C(O)CCCCCC(=O)O,outcome,[1],inactive
same,Potency,[2],inactive
same,Potency,[3],inactive
same,Potency,[4],inactive
same,outcome,[5],inactive
same,Potency,[6],inactive
CCn1cc(C(=O)O)c(=O)c2cnc(N3CCCC3)nc21,outcome,[1],inactive
same,Potency,[2],inactive
same,Potency,[3],inactive
same,Potency,[4],inactive
same,outcome,[5],inactive
same,Potency,[6],inactive
CCCC(=O)OC/C=C(\C)CCC=C(C)C,outcome,[1],inactive
same,Potency,[2],inactive
same,Potency,[3],inactive
same,Potency,[4],inactive
same,outcome,[5],inactive
same,Potency,[6],inactive
Cc1c(N)cccc1Cl,outcome,[1],inactive
same,Potency,[2],inactive
same,Potency,[3],inactive
same,Potency,[4],inactive
same,outcome,[5],inactive
same,Potency,[6],inactive
CC1=C(O)C(=O)C(C)O1 (configuration not stated),outcome,[1],inactive
same,Potency,[2],inactive
same,Potency,[3],inactive
same,Potency,[4],inactive
same,outcome,[5],inactive
same,Potency,[6],inactive
CCCCOCCOC(=O)COc1ccc(Cl)cc1Cl,outcome,[1],inactive
same,Potency,[2],inactive
same,Potency,[3],inactive
same,Potency,[4],inactive
same,outcome,[5],inactive
same,Potency,[6],inactive
CCc1occc(=O)c1O,outcome,[1],inactive
same,Potency,[2],inactive
same,Potency,[3],inactive
same,Potency,[4],inactive
same,outcome,[5],inactive
same,Potency,[6],inactive
O=C(CN1CCNCC1)NC1CCCCC1,outcome,[1],inactive
same,Potency,[2],inactive
same,Potency,[3],inactive
same,Potency,[4],inactive
same,outcome,[5],inactive
same,Potency,[6],inactive
O=C1c2ccccc2C(=O)c2cc(Cl)ccc21,"viability change, negative = cytotoxic",[1],-1.8% [at 7.04 µM]
same,"activity change, negative = cytotoxicity",[2],8.37% [at 8.52 µM]
same,"activity, negative = cytotoxicity",[3],3.55% [at 8.53 µM]
same,"activity change, negative = cytotoxicity",[4],2.51% [at 8.55 µM]
same,"activity change, negative = cytotoxicity",[5],5.05% [at 7.04 µM]
same,"viability change, negative = cytotoxic",[6],-1.61% [at 8.47 µM]
C=CC(=O)CCCCC,outcome,[1],inactive
same,Potency,[2],inactive
same,Potency,[3],inactive
same,Potency,[4],inactive
same,outcome,[5],inactive
same,Potency,[6],inactive
CCOC(=O)CC1(C)OCC(C)O1 (configuration not stated),outcome,[1],inactive
same,Potency,[2],inactive
same,Potency,[3],inactive
same,Potency,[4],inactive
same,outcome,[5],inactive
same,Potency,[6],inactive
O=S(=O)(O)c1ccc2c(N=Nc3ccc(S(=O)(=O)O)c4ccccc34)c(O)c(S(=O)(=O)O)cc2c1,outcome,[1],inactive
same,Potency,[2],inactive
same,Potency,[3],inactive
same,"activity change, negative = cytotoxicity",[4],0.0993% [at 8.55 µM]
same,outcome,[5],inactive
same,Potency,[6],22.1 µM (active)
same,"viability change, negative = cytotoxic",[6],-3.01% [at 8.47 µM]
NCc1ccc(S(N)(=O)=O)cc1,outcome,[1],inactive
same,Potency,[2],inactive
same,Potency,[3],inactive
same,Potency,[4],inactive
same,Potency,[6],inactive
CCCCCCCCCOC(=O)CCCCC(=O)OCCCCCCC,outcome,[1],inactive
same,Potency,[2],inactive
same,Potency,[4],inactive
same,outcome,[5],inactive
same,Potency,[6],inactive
Cc1ncc([N+](=O)[O-])n1CC(C)O (configuration not stated),outcome,[1],inactive
same,Potency,[2],inactive
same,Potency,[4],inactive
same,outcome,[5],inactive
same,Potency,[6],inactive
CC(=O)CCc1ccc(OC(C)=O)cc1,outcome,[1],inactive
same,Potency,[2],inactive
same,Potency,[4],inactive
same,outcome,[5],inactive
same,Potency,[6],inactive
CCC(C)C(=O)OCCc1ccccc1 (configuration not stated),outcome,[1],inactive
same,Potency,[2],inactive
same,Potency,[4],inactive
same,outcome,[5],inactive
same,Potency,[6],inactive
O=C1CCC(=O)N1Cl,outcome,[1],inactive
same,Potency,[2],inactive
same,Potency,[4],inactive
same,outcome,[5],inactive
same,Potency,[6],inactive
COC(=O)c1cc(Cl)cc(Cl)c1,outcome,[1],inactive
same,Potency,[2],inactive
same,Potency,[4],inactive
same,outcome,[5],inactive
same,outcome,[7],inactive
same,Potency,[8],inactive
same,Potency,[6],inactive
same,outcome,[9],inactive
CC(C)(C)NC[C@H](O)COc1cccc2c1CCCC2=O,outcome,[1],inactive
same,Potency,[2],inactive
same,Potency,[3],inactive
same,Potency,[4],inactive
same,Potency,[6],inactive
NC(=O)[C@@H]1CSSCCC(=O)N[C@@H](CCCCN=C(N)N)C(=O)NCC(=O)N[C@@H](CC(=O)O)C(=O)N[C@@H](Cc2c[nH]c3ccccc23)C(=O)N2CCC[C@H]2C(=O)N1 ([Mpa][hArg]GDWPC-NH2; disulfide 1-7),outcome,[1],inactive
same,Potency,[2],inactive
same,Potency,[3],inactive
same,Potency,[4],inactive
same,Potency,[6],inactive
CC(C)OC(=O)OCOP(=O)(CO[C@H](C)Cn1cnc2c(N)ncnc21)OCOC(=O)OC(C)C,outcome,[1],inactive
same,Potency,[2],inactive
same,Potency,[4],inactive
same,outcome,[5],inactive
same,Potency,[6],inactive
Cc1c(NC(=O)c2cccnc2)c(=O)n(-c2ccccc2)n1C,outcome,[1],inactive
same,Potency,[2],inactive
same,Potency,[3],inactive
same,Potency,[4],inactive
same,Potency,[6],inactive
CC(O)COC(C)(C)C (configuration not stated),outcome,[1],inactive
same,Potency,[2],inactive
same,Potency,[4],inactive
same,outcome,[5],inactive
same,Potency,[6],inactive
Cc1ccc(N)cc1S(=O)(=O)O,outcome,[1],inactive
same,Potency,[2],inactive
same,Potency,[3],inactive
same,outcome,[5],inactive
same,Potency,[6],inactive
CC(N)CCCC(C)(C)O (configuration not stated),outcome,[1],inactive
same,Potency,[2],inactive
same,Potency,[4],inactive
same,outcome,[5],inactive
same,Potency,[6],inactive
CC(C)[C@H]1CC[C@H](C)C[C@@H]1O,outcome,[1],inactive
same,Potency,[2],inactive
same,Potency,[4],inactive
same,outcome,[5],inactive
same,outcome,[7],inactive
same,outcome,[10],inactive
same,Potency,[8],inactive
same,Potency,[6],inactive
same,outcome,[9],inactive
CC1=NN(c2ccc(S(=O)(=O)O)cc2)C(=O)C1,outcome,[1],inactive
same,Potency,[2],inactive
same,Potency,[4],inactive
same,outcome,[5],inactive
same,Potency,[6],inactive
C=Cc1ccc(C(C)(C)C)cc1,outcome,[1],inactive
same,Potency,[2],inactive
same,Potency,[4],inactive
same,outcome,[5],inactive
CO[Si](CCCn1c(=O)n(CCC[Si](OC)(OC)OC)c(=O)n(CCC[Si](OC)(OC)OC)c1=O)(OC)OC,outcome,[1],inactive
same,Potency,[2],inactive
same,Potency,[3],inactive
same,outcome,[5],inactive
same,Potency,[6],inactive
CC(Oc1cc(Cl)ccc1Cl)C(=O)O (configuration not stated),outcome,[1],inactive
same,Potency,[2],inactive
same,Potency,[3],inactive
same,outcome,[5],inactive
same,outcome,[7],inactive
same,Potency,[8],inactive
same,Potency,[6],inactive
same,outcome,[9],inactive
CN(C)CCOC(=O)C(c1ccccc1)C1(O)CCCC1 (configuration not stated),outcome,[1],inactive
same,Potency,[2],inactive
same,Potency,[4],inactive
same,outcome,[5],inactive
same,Potency,[6],inactive
